# Experimental data: PubChem BioAssay (NCATS)
# Values without a mark were called inactive. A call without a number means that no potency is given here. Activity calls are given as the source filed them. Calls come from the whole dose curve; as a rule, active = well fitted inhibition curve with a large enough effect; inconclusive = small, poorly fitted or top-dose-only effect; inactive = flat fitted curve, though single readings scatter.
# Test system: Nanoluciferase (engineered Oplophorus gracilirostris luciferase)
# Experiment: Primary Nanoluciferase (NLuc) qHTS assay for identification of artifact compounds. (AID 1845222)
# Conditions: NLuc-conditioned medium, Nano-Glo luminescence, 5 min; series mostly up to 54.1 µM
# Method in brief: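 Luminescence read-out of secreted NLuc in S16 cell conditioned medium (1:55); compounds tested with 15 min RT preincubation, then Nano-Glo substrate 1:100, 5 min. % inhibition vs no-enzyme and DMSO controls, 4-parameter Hill fit.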
SMILES,Potency,"activity, negative = inhibition"
CN1CCC(c2cn(C)c3ccc(OS(=O)(=O)c4c(F)cccc4F)cc23)CC1,inactive,–
C[C@@H]1O[C@@H](O[C@H]2[C@H](O[C@H]3CC[C@@]4(C)C(CC[C@]5(C)C4C=C[C@]46OC[C@@]7(CCC(C)(C)C[C@H]74)[C@@H](O[C@@H]4O[C@@H](C)[C@H](O)[C@@H](O)[C@H]4O)C[C@]65C)[C@]3(C)CO)O[C@H](CO)[C@@H](O)[C@@H]2O[C@@H]2O[C@H](CO)[C@@H](O)[C@H](O)[C@H]2O)[C@H](O)[C@H](O)[C@H]1O (stereo partly specified),–,3.17% [at 11.6 µM]
CCCC1(CCC)CCC2(CCN(CCCN(CC)CC)C2)CC1,inactive,–
CC(=O)O[C@H]1CC(C)(C)CC2[C@]13CO[C@@]21CCC2[C@@]4(C)CC[C@H](O[C@@H]5OC[C@H](O[C@@H]6O[C@H](CO)[C@@H](O)[C@H](O)[C@H]6O[C@@H]6OC[C@@H](O)[C@H](O)[C@H]6O)[C@H](O)[C@H]5O[C@@H]5O[C@H](CO)[C@@H](O)[C@H](O)[C@H]5O)[C@@](C)(CO)C4CC[C@@]2(C)[C@]1(C)C[C@H]3O (stereo partly specified),–,2.37% [at 11.6 µM]
CCOC(=O)N1CCC(CN(Cc2ccc(Cl)cc2)Cc2ccc([N+](=O)[O-])s2)C1 (stereo unspecified),inactive,–
CC(=O)c1c(C)cc2cccc(O)c2c1O[C@@H]1O[C@H](CO)[C@@H](O)[C@H](O)[C@H]1O,inactive,–
